High-throughput results as filed in PubChem BioAssay.
Rows were chosen to be rich in hits. Some 3.7% of all compounds tested hit in one or more screens of this group.
tim23-1 inh – growth inhibitors of tim23-1 mutant yeast; S. cerevisiae tim23-1 growth, BacTiter-Glo luminescence, 24 h; inhibition, % at 20 µM; 330,000 tested, 1.3% active; AID 463212;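 active means growth inhibition of the mutant yeast at or above 50%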;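 further: temperature-sensitive mutant grown at 25 °C; plate controls were DMSO-treated mutant yeast for no effect and medium wells lacking yeast for full effect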
Rce1 inh – yeast Ras-converting enzyme inhibition; 290,000 tested, 0.27% active; calls only; yeast membranes, quenched prenylated peptide cleavage fluorescence; Q03530;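 active means fall in fluorescence gain of 50% or more versus controls, with final raw signal at or below 3038400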;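 further: plate controls were neutral control wells for no effect and wells lacking membranes for full effect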
Target sequence (Q03530 whole entry, looked up): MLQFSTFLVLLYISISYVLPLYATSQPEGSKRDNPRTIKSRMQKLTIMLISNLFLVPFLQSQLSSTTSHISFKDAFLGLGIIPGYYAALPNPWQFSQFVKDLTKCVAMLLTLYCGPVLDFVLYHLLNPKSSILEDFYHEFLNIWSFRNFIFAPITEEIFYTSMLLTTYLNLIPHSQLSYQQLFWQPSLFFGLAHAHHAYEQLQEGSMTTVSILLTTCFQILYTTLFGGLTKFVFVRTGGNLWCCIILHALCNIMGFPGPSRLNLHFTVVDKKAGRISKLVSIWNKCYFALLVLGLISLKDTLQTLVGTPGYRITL
tim10-1 inh – inhibits growth of tim10-1 mutant yeast; inhibition, % at 20 µM; S. cerevisiae tim10-1 ts strain growth, BacTiter-Glo, 24 h; 330,000 tested, 2.2% active;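 active means inhibition of at least 40%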;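 further: mutant grown at 25 °C; 0% = DMSO wells with yeast and 100% = wells holding no yeast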
PfHsp90 yeast 2 – reduces growth (ATP signal) of yeast expressing P. falciparum Hsp90; S. cerevisiae expressing PfHsp90, BacTiter-Glo ATP, 48 h; yeast lacking PDR1 and PDR3 efflux regulators; inhibition, % at 9.4 µM; 310,000 tested, 0.32% active;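 active means every replicate shows inhibition above about 80%, whatever the replicate mean, limit read from the data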;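 further: 0% = DMSO neutral controls and 100% = 20 µM radicicol positive controls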
TIM10 inh – TIM10 yeast growth inhibition. S. cerevisiae TIM10 strain growth, BacTiter-Glo luminescence, 24 h. inhibition, % at 10 µM. 330,000 tested, 1.4% active;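 active means inhibition of 40% or more at the single tested concentration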;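 further: wild-type TIM10 isogenic control strain grown at permissive 25 °C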
TIM10 conf – TIM10 yeast growth inhibition, confirmed; S. cerevisiae tim10 strain growth, BacTiter-Glo luminescence, 24 h; inhibition, % at 10 µM; AID 463215; 4,600 tested, 63% active; shares compounds with TIM10 inh;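 active means inhibition of yeast growth at or above a set limit in either of two replicates at 10 µM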;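 further: this counterscreen used the strain with wild-type TIM10; 0% = yeast with DMSO and 100% = medium wells lacking yeast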
* = called active by the depositor; i = inactive; . = not tested or not shown; + = active, no number.

SMILES	tim23-1 inh	Rce1 inh	tim10-1 inh	PfHsp90 yeast 2	TIM10 inh	TIM10 conf
Cc1nn(CCC#N)c2nc(-c3ccccc3)cc(C(F)(F)F)c12	-19	i	27	6	6	.
CC(C)Cn1cc(C(=O)N2CCN(c3ccccn3)CC2)c2c3ccccc3n(C)c2c1=O	25	i	33	-8	44*	25
O=C(NC(=S)N1CCN(c2ccc(F)cc2)CC1)C12CC3CC(CC(C3)C1)C2	-5	i	13	-11	-8	.
CCn1ncc(Br)c1C(=O)Nc1ccc(C(=O)OC(C)C)cc1	5	i	18	-8	44*	10
CCOc1ncccc1C(=O)Nc1c(C)n(C)n(-c2ccccc2)c1=O	0	i	-17	-2	-8	.
CCOC(=O)c1c(-c2ccccc2)oc2ccc(OC)cc12	21	i	2	.	-7	.
O=C(Nc1ccc(S(=O)(=O)N2CCCCCC2)cc1)c1ccc(Br)o1	40	i	40	-43	56*	50*
CC1(C(=O)OCC(=O)Nc2ccc3ccccc3c2)CC1(Cl)Cl (stereo not given)	43	i	21	-15	48*	32*
O=C(OCC#CCSc1nnc(-c2ccc([N+](=O)[O-])cc2)o1)c1cccs1	22	i	36	-3	41*	33*
Cc1ccc(CC(=O)OCC(=O)NC2CCCC(C)C2C)cc1C (stereo not given)	5	i	24	17	50*	14
COc1ccccc1CN1CCC(CNS(=O)(=O)c2cc(-c3cc(C)no3)ccc2C)CC1	-37	i	8	21	-7	.
Cn1c(SCc2ccc3c(c2)OCO3)nnc1-c1ccccc1	30	i	-3	-5	97*	11
O=C(O)/C(=C\c1ccccc1)c1ccc2ccccc2c1	13	i	10	.	13	.
CCn1cc(/C=C(\NC(=O)c2cc(OC)c(OC)c(OC)c2)C(=O)NCCN2CCOCC2)c2ccccc21	-4	i	14	26	97*	0
CCOC(=O)N1CCN(C(=S)NC(=O)c2cc(Br)ccc2Cl)CC1	23	i	25	-74	19	.
Cc1cccc(/C=C2\CCC(=C3SCCCS3)C2=O)c1	49	i	34	20	44*	66*
Cc1ccc2nc(-c3ccncc3)c(NC3CCCCC3)n2c1	41	i	22	-8	43*	42*
Cn1c(=O)n(C)c2cc(/C=C(/C#N)C(=O)NCc3ccco3)ccc21	21	i	34	-1	43*	37*
O=C1C(=C2SCCCS2)CC/C1=C\c1ccc(F)cc1	18	i	-28	8	42*	41*
CCCCCCCCNC1=CC(=O)CC(C)(C)C1	5	i	3	25	-14	.
Cc1c(Cl)cccc1NC(=S)NCc1ccccc1	28	i	30	4	46*	21
Cc1ccccc1OCC(=O)N(Cc1nc(-c2ccccc2)no1)C(C)C	26	i	-21	9	16	.
O=C(CCN1C(=O)c2ccccc2C1=O)NC(=S)Nc1cccc(Cl)c1	1	i	8	-11	41*	25
COc1ccc(-n2nc(C(=O)NCC(=O)NCc3ccc(F)cc3)c3ccccc3c2=O)c(OC)c1	.	.	.	-21	.	.
Cc1ccc2nc(-c3ccc(N4C(=O)CC(N5CCC(C(N)=O)CC5)C4=O)cc3)sc2c1 (stereo not given)	15	i	18	.	42*	57*
SMILES	tim23-1 inh	Rce1 inh	tim10-1 inh	PfHsp90 yeast 2	TIM10 inh	TIM10 conf
Cc1ccc(NC(=S)N/N=C/c2ccc([N+](=O)[O-])s2)cc1	-11	i	18	100*	46*	-18
CC(C)Cn1c(SCC(N)=O)nnc1-c1cccc(S(=O)(=O)N2CCOCC2)c1	1	.	-16	-21	58*	-6
CCC(c1nnc(SCc2nc3ccccc3s2)n1Cc1ccccc1)N(C)C (stereo not given)	23	i	33	10	41*	-18
N#Cc1cnc(SCC(=O)NNC(=O)COc2cccc3ccccc23)nc1N	-5	i	3	19	-25	.
COc1cccc(CNc2ccc(S(=O)(=O)N3CCCC3)cn2)c1	-14	.	0	-6	2	.
CC(=O)c1cc2c(cc1NC(=O)CN1Cc3ccccc3C1=O)OCO2	10	i	-5	8	3	.
Brc1ccc2[nH]c3c(N4CCc5ccccc5C4)ncnc3c2c1	42	i	37	.	43*	14
O=C(/C(=N/N=C/c1ccc(O)c(O)c1O)c1ccccc1)c1ccccc1	45	i	13	-20	45*	-1
CC1(C)CC(=O)C2=C(C1)Nc1ccccc1NC2	23	i	30	0	27	.
Oc1ccc(Br)cc1/C=N/n1c(C2CCCCC2)n[nH]c1=S	50	i	-3	-16	44*	56*
Cc1nn(C)cc1C(=O)Nc1ccc2c(c1)OCCO2	-7	i	-15	4	4	.
CCOc1cc(-c2cc(-c3ccc(C)o3)nc(N)c2C#N)ccc1O	31	i	40	-79	43*	21
COc1cc2c(cc1NC(=O)COC(=O)Cn1cnc3ccccc31)oc1ccccc12	-8	i	26	-24	41*	-11
O=C(CCCNC(=O)c1ccc(Cl)cc1)Nc1ccc(S(=O)(=O)Nc2ncccn2)cc1	10	i	-7	3	6	.
COc1ccc(C(=O)C=CNNC(=O)c2ccc(Cl)cc2)cc1	22	i	-2	0	2	.
Cc1cc(F)ccc1NCc1cc2c(cc1[N+](=O)[O-])OCO2	34	i	29	66	45*	41*
O=C1NC2(C=Cc3c(ccc4ccccc34)O2)Oc2ccccc21 (stereo not given)	34	+	25	8	41*	28
NC(=O)c1nsc(C(=O)N(c2ccccc2F)C(C(=O)NCc2ccccc2)c2ccc(O)cc2)c1N (stereo not given)	-4	+	-7	-27	96*	8
Cc1ccc2oc(C(F)(F)C(F)F)cc(=O)c2c1	15	i	6	-17	6	.
O=C(O)Cc1c(C(=O)O)[nH]c2ccc(C(=O)O)cc12	9	i	-2	-1	2	.
C#CCOCCOCCOCCNc1nc(N2CCN(C(=O)[C@H](CCCCN)n3cc([C@@H](N)CO)nn3)CC2)nc(N2CCN(C(=O)[C@H](Cc3cc4ccccc4[nH]3)n3cc([C@@H](N)CC(C)C)nn3)CC2)n1	-6	i	-19	.	94*	1
CC(/C=N/NC(=O)c1cc(-c2cccn2C)n[nH]1)=C\c1ccccc1	38	i	3	1	1	.
N/C(=N\OC(=O)c1ccc2ccccc2c1)c1ccccc1Cl	15	i	36	100*	84*	85*
CCC1CCCCN1S(=O)(=O)c1ccc(C(=O)Nc2nnc(C3CC3)o2)cc1 (stereo not given)	29	i	40	-11	28	.
O=C(NC1CCCCCC1)c1cc(S(=O)(=O)N2CCOCC2)ccc1N1CCCCC1	24	i	23	.	44*	31
Cc1csc(NC(=O)C2=NN(c3ccccc3)C(=O)CC2)n1	19	i	9	15	0	.
COc1ccc(C(C[N+](=O)[O-])c2c(C)[nH]c3ccccc23)cc1OC (stereo not given)	31	i	35	1	19	.
